According to PubChem BioAssay (NCI):
Compounds without any hit were thinned out: in the full panel of roughly 83,000, 20% have a hit.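 Interpretation: 100, growth as untreated; towards 0, rising growth inhibition; 0, no net growth; 0 to -100, cell death. Compounds scoring below 10 were considered active.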 Unmarked numbers belong to inactive results. Activity calls are given as the source filed them.

Key:
Assay in all cases: NCI-60 one-dose screen, 48 h (100 = growth as untreated, 0 = no growth, -100 = all killed)
Details in all cases: 10 µM unless noted
[1] = test system: NCI-H23 lung
[2] = test system: NCI-H226 lung
[3] = test system: NCI-H322M lung
[4] = test system: HOP-62 NSCLC
[5] = test system: NCI-H460 lung
[6] = test system: HOP-92 NSCLC
[7] = test system: NCI-H522 lung
[8] = test system: A549/ATCC NSCLC
[9] = test system: 786-0 renal
[10] = test system: COLO 205 colon

Structure (SMILES) | growth [1] | growth [2] | growth [3] | growth [4] | growth [5] | growth [6] | growth [7] | growth [8] | growth [9] | growth [10]
COc1ccc(CCN2C(=O)CSC2=S)cc1OC | 98.9% | 100% | 101% | 105% | 102% | 68.7% | 55.1% | 97.2% | 94.9% | 117%
Cc1cc(C(=O)Nc2ccc(SC#N)cc2)c(C)o1 | 89.5% | 77.7% | 96.2% | 63.9% | 82.4% | 110% | 49.8% | 82.4% | 88.2% | 106%
CS(=O)(=O)c1nccc(-c2c(-c3ccc(F)c(OCc4ccc(F)cc4)c3)nc3sccn23)n1 | 99.2% | 83.7% | -78.2% (active) | 68.3% | 10.3% | 23% | 53.9% | 104% | 95.1% | 109%
COc1cc(/C=N/n2cnc3oc(-c4ccccc4)cc3c2=N)cc(CN2CCCCC2)c1O | -56.4% (active) | -3.78% (active) | -1.45% (active) | -39.2% (active) | -72.7% (active) | 86.2% | -42.2% (active) | -68.8% (active) | -79.5% (active) | 11.7%
Cc1cnc2nc(NN)[nH]n12 | 104% | 93.4% | 100% | 93% | 103% | 100% | 93.1% | 99.2% | 103% | 101%
COC(=O)c1nc(-c2ccc(C)cc2)oc1S(=O)(=O)N1CCN(c2oc(-c3ccccc3)nc2C#N)CC1 | 102% | 101% | 103% | 112% | 103% | 106% | 92.2% | 102% | 102% | 107%
CC1(COc2ccc3ncc(C#Cc4cncc(C(=O)Nc5cc(C(C)(C)C)on5)c4)n3n2)COC1 | 28.7% | 18.8% | 60.4% | 29.1% | 23.3% | -22.6% (active) | 56.9% | 47.2% | 52.3% | 61.9%
COc1ccc(Cn2cc3c(c2-c2ccccc2)CCCc2cnoc2-3)cc1 | 77.6% | 79% | 76% | 63.8% | 26.9% | 72% | 34.9% | 56.6% | 73.3% | 40.9%
CC(=O)Oc1ccc(CCN2C(=O)CSC2=S)cc1 | 101% | 89.4% | 99.8% | 111% | 101% | 53.7% | 61.7% | 106% | 79.7% | 115%
CCOC(=O)/C(F)=C/C1CC1CCc1cccc(C(F)(F)F)c1 (stereo not given) | 101% | 102% | 106% | 98.3% | 111% | 116% | 100% | 107% | 103% | 103%
C/C(=N\NC(=S)Nc1ccc(Br)cc1)c1cc2ccccc2oc1=O | 34.1% | -17.8% (active) | 37.4% | 30.5% | 3.8% (active) | 29.1% | -14.4% (active) | 27.3% | 5.25% (active) | 71.1%
O=C(COc1cccc2cccnc12)Nc1ccc(C(=O)/C=C/c2ccc(Cl)cc2)cc1 | 89.2% | 94.6% | 99.1% | 108% | 102% | 108% | 85.2% | 85.4% | 99% | 108%
CCOC(=O)c1c(Nc2ccccc2)nn2c(-c3ccc(Br)cc3)ccnc12 | 64.9% | 63.3% | 79.1% | 47.4% | 33.9% | 28.2% | 80.9% | 56.4% | 54.3% | 80.1%
CCOC(=O)c1nn(-c2ccccc2)c(=O)c2c(N)c(C#N)c(-c3cccs3)cc12 | 69.4% | 60% | 91.4% | 80.4% | 92.9% | 61.3% | 83.8% | 87.2% | 41.4% | 102%
COc1ccc(/C=N\NC(=O)c2ccc3nc(-c4ccc(Br)cc4)[nH]c3c2)cc1 | 24.5% | 64.3% | 66.2% | 4.06% (active) | -47.7% (active) | -2.97% (active) | 74.6% | 23.8% | 12.8% | 18.4%
CN1CCN(c2ccc(NC(=O)Nc3ccc4c(ccn4-c4cccc(C(N)=O)n4)c3)cc2C(F)(F)F)CC1 | 72.5% | 83.6% | 58.3% | 63.2% | 87.2% | 119% | 71.6% | 51.8% | 6.16% (active) | 44.4%
c1cncc(-c2cn3nc(-c4c[nH]c5ccccc45)sc3n2)c1 | 49.9% | -48.5% (active) | 72.2% | 66% | 25.4% | 33.8% | 2.85% (active) | 57.8% | 22.5% | 44.4%
Cn1cc(-c2nn3cc(-c4cccnc4)nc3s2)c2cc(F)ccc21 | 93.9% | 75% | 87.8% | 71.6% | 94.2% | 60.5% | 70.2% | 94.4% | 110% | 83.2%
COc1ccc2c(c1)c(-c1nn3c(=O)cc(-c4ccccc4)nc3s1)cn2C | 63% | 21.1% | 65.2% | 43.2% | 21.7% | 18.7% | -34% (active) | 56.7% | 37.8% | 27.2%
O=C1c2c(c3c4cccnc4[nH]c3c3ccc4ccccc4c23)C(=O)N1CCN1CCCCC1 | 29.3% | 64.6% | 69.6% | 36.6% | 12.5% | 70.4% | 63% | 46.8% | 52.6% | 69.4%
O=C(NNc1nc2cc(F)ccc2n2cncc12)c1cnccn1 | 37.4% | 44.6% | 25.4% | 36.1% | 4.66% (active) | 63.7% | 24.3% | 22.2% | 10% | 19.5%
COc1ccc(OC)c(NC2=C(Cl)C(=O)C(C)=C(C)C2=O)c1 | 85.8% | 84.2% | 103% | 92.1% | 98.4% | 96.6% | 87.2% | 101% | 102% | 107%
COc1cnc2c(c1)C(=O)c1c-2n(CCCNCC2CC2)c(=O)c2cc(F)ccc12 | -44.5% (active) | -14.1% (active) | -1.44% (active) | -31.6% (active) | -66.6% (active) | -5.96% (active) | -55.3% (active) | -61.9% (active) | -32.4% (active) | -45.8% (active)
C=C(C)C(=O)O[C@H]1C[C@@]2(C)OC(=CC2=O)/C(CO)=C\[C@H]2OC(=O)C(=C)[C@H]12 | -35.2% (active) | -39.3% (active) | 87.6% | 58.9% | 12.5% | -61.4% (active) | -68.3% (active) | 65.7% | -66.5% (active) | -72.9% (active)
COc1ccc(N2C(=O)c3cc(OC)c(OC)cc3NC2SCc2ccccc2)cc1 (stereo not given) | 107% | 102% | 104% | 107% | 122% | 112% | 95.2% | 110% | 117% | 109%
CCOC(=O)c1c(NC(=O)c2ccc(C(C)(C)C)cc2)sc2cc(OCCN3CCCCC3)ccc12 | 88.6% | 101% | 83.1% | 91.1% | 13.9% | 66.1% | 96.8% | 77% | 75.5% | 25.6%
